Only some compounds are listed: those with a hit (about 1.5% of all), similar ones and a draw of the others.
MEX-5 binding – MEX-5 zinc finger RNA-binding disruptors – biochemical, C. elegans, fluorescence polarization, MLPCN library, primary screen; MEX-5/FITC-TCR2 RNA binding; stronger effect = lower value; actives 0.38% (n = 300,000); activity score (negative = inhibition of binding), % at 10 µM;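 active means inhibition past about -25% in most replicates, and total fluorescence under double the plate's negative control median, limit read from the data; inconclusive means replicates evenly split on the limit, or fluorescence at least double controls; inactive means too little inhibition in most replicates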
EBV gp42 block – Epstein-Barr virus gp42 inhibitors, primary screen, biochemical, uHTS, fluorescence polarization. Glycoprotein 42 (Epstein-Barr virus (strain AG876)), Q1HVG2. Fluorescence polarization binding assay, mP read-out. inhibition, % (tested at 21.74 µM). actives 0.42% (n = 220,000); in the data active means inhibition above about 50%
E coli Lon inh – inhibitors of E. coli Lon protease, primary screen, biochemical, fluorescence polarization. P0A9M0. purified E. coli Lon protease. inhibition, % at 7.94 µM. actives 0.42% (n = 360,000); in the data active means inhibition above about 13%, passing the limit was not always enough
MCL1 BIM primary – inhibitors of MCL1 binding to BIM-BH3, primary screen, biochemical, fluorescence polarization; actives 0.68% (n = 320,000); inhibition, % at 10.9 µM; GST-MCL1 / FITC-Bim-BH3 fluorescence polarization; Induced myeloid leukemia cell differentiation protein Mcl-1 (Homo sapiens), Q07820;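 active means inhibition above the mean inhibition of all tested compounds plus 3 SD, set per campaign, cut at about 40% in these data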;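 further: higher means more loss of mP so more displacement of Bim peptide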
Target sequence (Q07820 whole entry, looked up): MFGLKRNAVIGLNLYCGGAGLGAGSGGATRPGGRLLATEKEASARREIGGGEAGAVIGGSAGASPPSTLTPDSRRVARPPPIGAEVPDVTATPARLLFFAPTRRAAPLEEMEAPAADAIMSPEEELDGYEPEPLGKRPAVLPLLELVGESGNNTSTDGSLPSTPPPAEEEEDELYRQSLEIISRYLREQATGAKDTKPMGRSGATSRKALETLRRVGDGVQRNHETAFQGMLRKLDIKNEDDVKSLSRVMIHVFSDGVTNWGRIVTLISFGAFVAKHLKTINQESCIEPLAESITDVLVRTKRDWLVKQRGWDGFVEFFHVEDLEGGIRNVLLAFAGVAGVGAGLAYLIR
BCLXL inh – inhibitors of human Bcl-xL, primary screen, biochemical, fluorescence polarization, HTS. actives 0.7% (n = 320,000). GST-Bcl-xL / FITC-Bim BH3 peptide fluorescence polarization. inhibition, % at 10.9 µM. Bcl-2-like protein 1 (Homo sapiens), Q07817;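 active means inhibition above the mean of all tested compounds plus 3 SD, cutoff set per campaign, cut at about 30% in these data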;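 further: inhibitors lower millipolarization by displacing the labeled peptide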
Target sequence (Q07817 whole entry, looked up): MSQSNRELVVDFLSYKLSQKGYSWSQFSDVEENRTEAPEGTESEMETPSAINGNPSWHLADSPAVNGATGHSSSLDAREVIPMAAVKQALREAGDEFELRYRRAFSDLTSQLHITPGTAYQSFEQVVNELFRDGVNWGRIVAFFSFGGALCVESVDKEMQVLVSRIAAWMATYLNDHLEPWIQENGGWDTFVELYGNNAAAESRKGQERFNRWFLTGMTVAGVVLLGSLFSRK
GLD-1 TGE inh – GLD-1/TGE RNA complex disruptors, primary screen, biochemical, fluorescence polarization; inhibition, % at 5.96 µM; Female germline-specific tumor suppressor gld-1 (Caenorhabditis elegans), Q17339; purified GLD-1 + fluorescein TGE RNA; actives 0.44% (n = 320,000);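 active means percent inhibition above a per-plate cutoff, the plate mean of test compounds plus 3 SD, cut at about 30% in these data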
A number is an active result; 0 = inactive; ? = inconclusive; - = no result shown.

SMILES | MEX-5 binding | EBV gp42 block | E coli Lon inh | MCL1 BIM primary | BCLXL inh | GLD-1 TGE inh
COC(=O)Oc1ccc(/C=C/C(=O)OC(C)C)cc1OC(=O)OC | 0 | 0 | 0 | 0 | 0 | 0
CCc1ccc(OCC(=O)OC(C)C(=O)Nc2ccc(Cl)cn2)cc1 (configuration not stated) | - | - | 0 | 0 | 0 | 0
Cc1nn(C)c(C)c1CN(C)C(=O)C1c2ccccc2Oc2ccccc21 | -46.5 | 81.4 | 0 | 0 | 30.9 | 0
CCOC(=O)N1CCC2(CC1)C(C#N)=C(N)Oc1c2c(C)nn1-c1cccc(Cl)c1 | 0 | 52.4 | 0 | 0 | 0 | 0
O=C(CCc1nc2ccccc2c(=O)[nH]1)N1CCCc2ccccc21 | 0 | - | 0 | 43.3 | 51.1 | 0
Cc1cc(O)cc(=O)n1Cc1ccccc1 | 0 | - | 0 | 0 | 0 | 0
N#CC(c1nc2ccccc2nc1OCCO)S(=O)(=O)c1ccccc1 (configuration not stated) | -37.6 | 0 | 0 | 0 | 0 | 0
CCn1cc(CN2CCCC(CNC(=O)COc3ccccc3OC)C2)c(C)n1 (configuration not stated) | 0 | - | 0 | 0 | 0 | 0
Cc1ccc(-c2cc(C(F)(F)F)c(C#N)c(=O)[nH]2)cc1 | 0 | 0 | 0 | 0 | 0 | 0
O=C(NNc1c2ccccc2nc2ccccc12)C12CC3CC(CC(C3)C1)C2 | 0 | 0 | 0 | 0 | 0 | 0
Cc1nn(-c2ccccc2)c(N2CCCC2)c1/C=N/O | 0 | 0 | 0 | 0 | 0 | 0
CC(OC(=O)CCN=C1NS(=O)(=O)c2ccccc21)C(=O)N(C)C1CCCCC1 (configuration not stated) | 0 | - | 0 | 0 | 0 | 0
COC(=O)c1ccc(COc2ccc(/C=C(\C#N)c3nc4ccccc4[nH]3)cc2OC)o1 | -30 | 0 | 0 | 0 | 0 | 0
O=C1CCC(=O)c2ccc3c4c(ccc1c24)CC3 | - | - | 0 | - | - | -
COC(=O)C1CCN(C(=O)COC(=O)/C=C/c2ccc(O)c(OC)c2)CC1 | - | - | 0 | - | - | 0
COc1ccccc1C(CNc1nc(C(F)(F)F)nc2ccccc12)N(C)C (configuration not stated) | 0 | - | 0 | 0 | 0 | 0
O=C(CN1C(=O)S/C(=C\C=C\c2ccccc2)C1=O)Nc1ccccc1C(=O)O | 0 | 0 | 0 | 0 | 0 | 0
N=c1c(C(=O)NCCN2CCOCC2)cc2c(=O)n3ccccc3nc2n1CCc1ccccc1 | -28.3 | - | 0 | 0 | 0 | 0
CCN1/C(=C\C=C(C(C)=O)C(C)=O)Sc2ccccc21 | ? | 0 | 0 | 0 | 0 | 0
COCCNC(=O)CSc1ccc(-c2nc3ccccc3[nH]2)cn1 | 0 | - | 0 | 0 | 61 | 0
COc1ccc(NC(=O)CN2CCC(NC(=O)C3CCCCC3)CC2)c([N+](=O)[O-])c1 | -91.9 | 0 | 0 | 0 | 0 | 0
O=[N+]([O-])c1ccccc1/C=C/C=N/n1c(-c2ccc(Cl)cc2)n[nH]c1=S | 0 | 86 | 0 | 0 | 0 | 0
N#Cc1c2nc3ccccc3nc2n2cc(NC(=O)c3ccc(F)cc3)ccc12 | - | 106 | 0 | - | - | -
O=C(O)C1CCCC[C@H]1C(=O)Nc1ncc([N+](=O)[O-])s1 (some centres not stated) | - | - | 0 | 0 | 0 | 0
COc1ccc(/C=C2\SC(=O)N(CC(=O)NNC(=O)c3ccccc3O)C2=O)cc1 | 0 | 58 | 0 | 0 | 0 | 0
SMILES | MEX-5 binding | EBV gp42 block | E coli Lon inh | MCL1 BIM primary | BCLXL inh | GLD-1 TGE inh
CC1OC(Oc2c(-c3cc(O)c(O)c(O)c3)oc3cc(O)cc(O)c3c2=O)C(O)C(O)C1O (configuration not stated) | -48 | 0 | 0 | - | - | -
CN1OC[C@@H]2CN(C(=O)CCc3ccccc3)[C@H](c3cccc(Oc4ccccc4)c3)C[C@@H]21 | - | - | 0 | - | - | -
Cc1cc2cc(C)c(NCCNC(=O)c3cccs3)nc2cc1C | 0 | 0 | 0 | 0 | 0 | 0
O=C(N/N=C/c1cc(Cl)cc([N+](=O)[O-])c1O)NC12CC3CC(CC(C3)C1)C2 | 0 | 52 | 0 | 0 | 0 | 0
Cc1nc2c3ccccc3nc(NNC(=O)CCC(=O)NC(C)C)n2n1 | -42 | 0 | 0 | 0 | 0 | 0
COc1cccc(C(=O)NCC(=O)NNc2ncnc(N)c2[N+](=O)[O-])c1 | -32 | 0 | 0 | 0 | 0 | 0
O=C(CCN1C(=O)COc2ccccc21)NCc1ccco1 | 0 | 53 | 0 | 0 | 0 | 0
Cn1cc(/C=C2\SC(=S)N(NC(=O)c3ccccc3Cl)C2=O)c2ccccc21 | - | 87.3 | 0 | 0 | 35.4 | 0
CCN1CCN(Cc2ccc(NC(=O)c3ccc(C)c(NC(=O)c4ccno4)c3)cc2C(F)(F)F)CC1 | 0 | 0 | 0 | 0 | 0 | 0
O=C(O)c1ccccc1-c1c2cc(I)c(=O)c(I)c-2oc2c(I)c(O)c(I)cc12 | - | - | 0 | 115.3 | 109.7 | 49.4
O=C1/C(=C/c2ccc(Br)cc2)Oc2cc(O)ccc21 | -39.8 | - | 0 | 0 | 0 | 75.8
CC(=O)N(Cc1ccccc1)c1c(N)nc(N)[nH]c1=O | 0 | - | 0 | 0 | 0 | 0
CCc1ccc(/C=C2/SC(=S)N(CCC(=O)Nc3ccc(C(=O)O)cc3)C2=O)cc1 | 0 | - | 0 | 0 | 189 | 0
O=C(Nc1ccc(-n2cnnn2)cc1)C1CCC1 | 0 | 89 | 0 | 0 | 0 | 0
CCCCc1cn([C@@H](CCCCN)C(=O)N2CCNCC2)nn1 | -29 | 0 | 0 | 0 | 39 | 0
CC(=O)NC12CC3CC(C1)CC(C(=O)OCC(=O)Nc1ncc(Cl)c(C)c1Cl)(C3)C2 | 0 | 0 | 0 | 0 | 37.2 | 0
O=C(c1ccccc1)[C@@H]1[C@@H](C(=O)c2ccc(F)cc2)[C@@]2(C(=O)Nc3ccccc32)[C@H]2c3ccccc3C=CN12 | 0 | 0 | 0 | 0 | 33 | 0
C=Cc1c(C)c2cc3[nH]c(cc4nc(cc5nc(cc1[nH]2)C(C)=C5CCC(=O)O)C(CCC(=O)O)=C4C)c(C)c3C=C | -41.8 | - | 0 | 82.8 | 0 | 0
CSc1nc(O)c(N=Nc2ccc(F)cc2F)c(=O)[nH]1 | 0 | - | 0 | 42.3 | 37.1 | 0
NS(=O)(=O)c1c(Sc2ccccc2C(=O)O)ccc2ccccc12 | 0 | - | 0 | 46 | 35 | 0
Cc1cccn2c(=O)c(C=C(C#N)C#N)c(N3CCN(c4cccc(Cl)c4)CC3)nc12 | 0 | - | 0 | 43 | 39 | 0
COc1ccc(C2CC(c3cccs3)=NN2c2ccc(C=O)cc2)cc1 (configuration not stated) | -47 | 0 | - | 0 | 0 | 0
Cc1ccc(-c2csc(N3CCN(CCCn4c(-c5ccncc5)nc5ccccc54)CC3)n2)cc1 | 0 | - | 0 | 0 | 0 | 0
CCn1nc(C)c(C2C(C#N)=C(N)OC3=C2C(=O)CCC3)c1C (configuration not stated) | 0 | 0 | 0 | 0 | 0 | 0
O=C(CCc1cn2ccccc2n1)NC1CCCc2c1cnn2-c1ccccc1F (configuration not stated) | 0 | - | 0 | 0 | 0 | 0
CCN(c1ccc(NC(=O)CSCc2c(C)noc2C)cc1)C(C)C | - | - | 0 | 0 | 0 | 0

Source: PubChem (several laboratories)
